Consider 40 molecules from ChEMBL document CHEMBL3988442, “University of Dundee, Small-Polar-MMV Screening Library” (2021).

Each structure is given as a SMILES string.

For the test, the target named is T1, Aspartate--tRNA(Asp/Asn) ligase (Mycobacterium tuberculosis (strain ATCC 25618 / H37Rv)) (UniProt P9WFW3).
T1 sequence (whole entry): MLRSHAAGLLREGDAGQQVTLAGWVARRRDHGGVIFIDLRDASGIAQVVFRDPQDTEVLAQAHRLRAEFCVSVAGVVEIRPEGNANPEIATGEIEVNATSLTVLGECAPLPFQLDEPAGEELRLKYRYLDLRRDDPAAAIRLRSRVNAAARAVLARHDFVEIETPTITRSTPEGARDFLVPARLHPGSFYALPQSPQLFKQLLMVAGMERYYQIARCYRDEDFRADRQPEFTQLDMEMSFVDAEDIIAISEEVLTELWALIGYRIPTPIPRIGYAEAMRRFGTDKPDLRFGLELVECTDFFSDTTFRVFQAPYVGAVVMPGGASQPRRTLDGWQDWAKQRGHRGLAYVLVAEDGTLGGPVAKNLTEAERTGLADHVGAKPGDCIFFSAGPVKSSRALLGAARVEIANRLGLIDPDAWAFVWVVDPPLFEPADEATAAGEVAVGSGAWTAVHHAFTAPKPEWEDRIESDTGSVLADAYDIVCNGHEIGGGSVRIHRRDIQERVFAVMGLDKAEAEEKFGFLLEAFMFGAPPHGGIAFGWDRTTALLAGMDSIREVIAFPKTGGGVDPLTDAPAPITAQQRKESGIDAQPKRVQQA
Briefly: Assay for Asp RNA synthetase-1 from Mycobacterium tuberculosis. The format is functional. Set-up: scale not given: in the data most compounds retested in dose-response had high values. The following applies: 30 µM.
Turning to `Cc1nc(C)n(CC2CCCN(Cc3nc(C4CC4)no3)C2)n1` (stereo not given), the Percent Effect is 4.92%.

Consider `CC(C)c1ccc(CN2CCC3(CCCN(c4nncs4)C3)C2)cc1` (stereo not given), for which the Percent Effect was determined as 1%. Regarding `Cc1csc(N2CCN(C(=O)CCNc3ncccn3)CC2)n1`, the Percent Effect was determined as 1.38%.

`O=C(CCc1cc2n(n1)CCCN(Cc1ccccc1F)C2)NC1CC1`: the Percent Effect was -1.95%. As for `Cc1cc(NC(=O)c2nc(N3CCCC3)ncc2Cl)nc(C(C)C)n1`, the Percent Effect was 2.49%. With `CNc1nc(CNC(=O)Nc2cccc(-c3nnco3)c2)cs1`, the Percent Effect was determined as 2.65%. As for `Cc1nc(C)n(CC2CCCN(c3ncnc4[nH]ccc34)C2)n1` (stereo not given), the figure is -1.82%; as for `CCN(CC)C(=O)CN(C)C1CCc2ccccc21` (stereo not given), -4.5%. For the molecule `Cc1nc(COc2cccc(C#N)c2)no1`, the Percent Effect is -0.618%. As for `Cc1n[nH]c(C)c1C1CCCN1C(=O)NCCSC(C)(C)C` (stereo not given), the figure is 3.45%. In the case of `Cc1cnn(CC2CCCN2Cc2nccn2C)c1` (stereo not given), the Percent Effect was determined as 5.22%. Turning to `O=C(N[C@@H]1CN(Cc2ccc3c(c2)OCO3)[C@@H]2CCCO[C@@H]21)C1CC1`, the Percent Effect is 5.97%.

For the molecule `CCC(C)NC(=O)NCCCn1nc2ccccn2c1=O` (stereo not given), the Percent Effect was 1.23%. In the case of `Cc1cc(C)c(CNC(=O)N2CCCC2C(N)=O)c(=O)[nH]1` (stereo not given), the Percent Effect is -6.91%. As to `CC(C)NC(=O)COc1nc(C(C)C)no1`, the Percent Effect was -2.64%.

On to `CC(C)c1noc(CCCC(=O)N2CCC(Cc3cccnc3)CC2)n1`, for which the Percent Effect is -0.0571%. Take `CCC(CC)C(CNC(=O)Nc1ccc(C)cc1)N1CCOCC1` (stereo not given): the Percent Effect is -1.91%. Regarding `O=C(c1ccoc1)N1CC[C@@H]2O[C@H](COCc3ccccn3)CC[C@@H]21`, the Percent Effect came to 1.36%. As for `Cc1cccc(N2Cc3nc(=O)[nH]n3C2=O)c1`, the figure is -3.43%; as for `COCC1CC2(CCN(Cc3ccc(OC)cc3)CC2)CN1C(C)C` (stereo not given), -1.24%. As for `Cn1cc(CN2CCCN(C(=O)c3cn4ccccc4n3)CC2)cn1`, the figure is 1.48%; as for `O=C(CCC1CCCC1)NCCn1nc(C2CCNC2)c2cccnc21` (stereo not given), -0.368%. As for `CC(C)COCC(NC(=O)c1cccnc1)c1ccco1` (stereo not given), the figure is 2.37%. As for `COc1cccc2c1ccn2CCNC(=O)C(C)C`, the Percent Effect worked out at 6.33%. With `CN(Cc1cnn(C)c1)C(=O)Cn1c(CS(C)(=O)=O)nc2ccccc21`, the Percent Effect was -0.869%. For `c1cnn(CC2CN(Cc3ccc(-n4ccnc4)cc3)CCO2)c1` (stereo not given), the Percent Effect is -1.11%. On to `CN(Cc1cc2c(cc1OC(F)F)OCO2)Cc1nccn1C`, for which the Percent Effect is 3.96%. `CCn1ncnc1C1CC(=O)NCc2nc3ccccn3c21` (stereo not given): the Percent Effect was -2.72%.

Take `Cc1ccc(N2CCCN(C(=O)C3(C#N)CCCCC3)CC2)nn1`: the Percent Effect is -0.989%. As for `NC(=O)CN1CCC(NC(=O)c2ccn(-c3cccc(F)c3)n2)CC1`, the figure is 2.51%; as for `N#Cc1ccnc(N2CCN(C(=O)Cc3ccc4c(c3)CCO4)CC2)c1`, 0.144%; as for `c1ccc(-n2ncc(CNCC3CCCN3c3cccnn3)n2)cc1` (stereo not given), 4.5%. With `CC(=O)NCCC(=O)NCc1cccnc1-n1cnc2ccccc21`, the Percent Effect is -1.62%. As for `Cc1cn2c(n1)CCC(NC(=O)CCn1ccnn1)C2` (stereo not given), the figure is -3.77%. Consider `Cc1nnc(C(C)N2CCN(Cc3ccc4c(c3)OCO4)CC2)o1` (stereo not given), for which the Percent Effect is -0.657%. With `CCn1cnnc1CNC(=O)N1CCOCC1`, the Percent Effect was -11.7%. `Cc1nnc(CN2CCCC(c3cc(C(N)=O)[nH]n3)C2)o1` (stereo not given): the Percent Effect was -2.96%.

As to `CC(Cn1cccn1)NC(=O)NCc1ccc(S(N)(=O)=O)cc1` (stereo not given), the Percent Effect came out at 6.49%. As to `Clc1ccc2cccnc2c1CN1CCCC(Cn2cncn2)C1` (stereo not given), the Percent Effect is -1.86%. As for `COc1cccc(CN2CCCC3(CCN(C(=O)c4ccco4)C3)C2)c1` (stereo not given), the Percent Effect is 0.0455%.
